Laboratory results: PubChem BioAssay (Tox21)
Records with an inconclusive call do not appear. The source made the active and inactive calls. Calls come from the whole dose curve; as a rule, active = well fitted inhibition curve with a large enough effect in the repeat runs; inconclusive = weak or mixed curves; inactive = no such curve, though single readings can be large or run the other way.
% is set by controls: 0 for no effect and ±100 for the full control effect; potency is the fitted concentration of half-maximal effect.

Each compound was assayed against Cytochrome P450 2D6 (Homo sapiens) (UniProt P10635) (assay: Cytochrome P450 Family 2 Subfamily D Member 6 (CYP2D6) small molecule antagonists: luciferase reporter qHTS assay (AID 1671196; note: nearly all actives have a fitted effect of over 50% in size)). Details: P450-Glo CYP2D6 enzyme assay, luciferin luminescence, 1 h; series mostly up to 115 µM; activity change, negative = inhibition: at the top concentration.
Cytochrome P450 2D6 (Homo sapiens), sequence (P10635 whole entry, looked up): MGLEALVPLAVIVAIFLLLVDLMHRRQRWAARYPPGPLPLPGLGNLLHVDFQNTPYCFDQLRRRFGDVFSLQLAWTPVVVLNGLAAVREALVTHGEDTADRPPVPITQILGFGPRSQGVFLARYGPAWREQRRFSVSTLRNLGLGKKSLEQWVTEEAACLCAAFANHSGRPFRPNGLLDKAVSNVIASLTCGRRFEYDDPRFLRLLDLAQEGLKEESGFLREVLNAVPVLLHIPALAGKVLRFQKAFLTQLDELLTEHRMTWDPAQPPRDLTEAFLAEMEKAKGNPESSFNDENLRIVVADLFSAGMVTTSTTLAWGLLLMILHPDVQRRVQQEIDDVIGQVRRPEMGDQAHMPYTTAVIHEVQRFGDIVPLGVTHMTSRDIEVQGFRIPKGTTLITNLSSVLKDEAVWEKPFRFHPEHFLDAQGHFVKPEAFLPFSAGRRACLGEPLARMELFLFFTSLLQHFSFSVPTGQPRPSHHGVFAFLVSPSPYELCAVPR
Text: U.S. Tox21 Program National Center for Advancing Translational Sciences [NCATS] U.S. Environmental Protection Agency [EPA] National Institutes of Environmental Health Sciences [NIEHS] National Toxicology Program [NTP] U.S. Food and Drug Administration [FDA] Tox21 Assay Overview: Cytochrome P450 (CYP) enzymes are membrane-bound hemeproteins that play a key role in metabolism of drugs and xenobiotics. Evaluation of the effect of chemicals on CYP isozymes is useful to minimize the adverse drug reactions and toxicities in drug development process. Tox21 chemicals were tested for their effect on CYP enzyme activities by using P450-Glo (TM) screening systems (Promega Corporation, Madison, WI). These systems provide a luminescent method containing proluciferin substrates and are converted to luciferin products by CYP isozymes. The luciferin products formed are detected with a luciferin detection reagent, and the amount of light produced is proportional to CYP activity. P450-Glo (TM) CYP2D6 screening system (Catalog. No. V9890) was used to detect the compounds that interfere in CYP2D6 activity.
Tox21 Assay Protocol Summary: Two ul of enzyme-substrate mix was dispensed into medium binding white/solid 1536-well plates (Greiner Bio-One North America Inc., Monroe, NC) using a BioRaptr Flying Reagent Dispenser (FRD, Beckman Coulter, Brea, CA). […] The assay plates were incubated at room temperature for 10 min. Then 2 ul of NADPH regeneration solution was added to each well of the assay plates using an FRD and incubated at room temperature for 1 h. The reaction was stopped by adding 4 ul of detection reagent using an FRD and after 20 min incubation at room temperature the luminescence signal was measured using a ViewLux plate reader (Perkin Elmer, Shelton, CT). Data were expressed as relative luminescence units.
CCCOCCOCCO was tested, and the “activity change, negative = inhibition” value was -7.07% (inactive).
With Cc1ccc(Nc2nccc(N(C)c3ccc4c(C)n(C)nc4c3)n2)cc1S(N)(=O)=O the “activity change, negative = inhibition” value was -11.8% [at 53 µM] (inactive).
For NCC1CCCC(CN)C1 (stereo not given), the Potency was 14.2 µM (active).
In the case of C=CC(C)=CCC=C(C)C, the “activity change, negative = inhibition” value is reported as -21.3% (inactive).
With CO[Si](C)(OC)OC the “activity change, negative = inhibition” value was -6.39% (inactive).
O=C(CS)OCCOC(=O)CS was tested, and the “activity change, negative = inhibition” value was -12.3% (inactive).
For Cc1cc(O)c2c(O)c3c(O)cccc3cc2c1, the “activity change, negative = inhibition” value was -5.95% [at 53 µM] (inactive).
In the case of Cc1nc2ccccn2c(=O)c1CCN1CCC(C(=O)c2ccc(F)cc2)CC1, the Potency is reported as 4.36 µM (active).
With CC1CC(=O)NN=C1c1ccc(NCC(C)(C)NCC(O)COc2cc(Cl)ccc2C#N)cc1 (stereo not given) the Potency was 5.49 µM (active).
O=C(N[C@@H](c1ccccc1)[C@@H]1CCCCN1)c1cccc(C(F)(F)F)c1Cl was tested, and the Potency was 1.26 µM (active).
For C=CCCCCCCCCCCCCCCCC, the activity change, negative = inhibition was 0.602% [at 10.5 µM] (inactive).
In the case of CC(=O)CC(c1ccc([N+](=O)[O-])cc1)c1c(O)c2ccccc2oc1=O (stereo not given), the Potency is reported as 38.9 µM (active).
CC(=O)N(c1onc(C)c1C)S(=O)(=O)c1ccc(N)cc1 was tested, and the “activity change, negative = inhibition” value was 2.73% [at 53 µM] (inactive).
With C=CC(C)(C)CC(=O)OC the Potency was 63.5 µM (active).
Cc1cc2nc3ccc(=[N+](C)C)cc-3sc2cc1N was tested, and the Potency was 5.49 µM (active).
With C=CC(=O)NCOCC(C)C the “activity change, negative = inhibition” value was -13.9% (inactive).
In the case of CO/N=C1\CN(c2nc3c(cc2F)c(=O)c(C(=O)O)cn3C2CC2)CC1CN (stereo not given), the “activity change, negative = inhibition” value is reported as -1.23% [at 53 µM] (inactive).
In the case of O=Cc1c(Cl)cccc1Cl, the “activity change, negative = inhibition” value is reported as -1.98% (inactive).
With CC(=O)Oc1ccc2c(c1)CC[C@@H]1[C@@H]2CC[C@]2(C)[C@@H](O)CC[C@@H]12 the “activity change, negative = inhibition” value was -19.4% [at 53 µM] (inactive).
For COC(=O)c1cc(Cl)ccc1NS(=O)(=O)C(F)(F)F, the “activity change, negative = inhibition” value was -11% [at 53 µM] (inactive).
COc1ccc(C(=O)c2cccc(O)c2)c(OC)c1 was tested, and the “activity change, negative = inhibition” value was -27.8% (inactive).
With O=C(/C=C/c1ccccc1)OCCCc1ccccc1 the “activity change, negative = inhibition” value was -12.2% (inactive).
CCCCCCCC/C=C\CCCCCCCC(=O)OC was tested, and the “activity change, negative = inhibition” value was -6.96% (inactive).
In the case of CCCCC(=O)O[C@]1(C(=O)CO)CC[C@H]2[C@@H]3CCC4=CC(=O)CC[C@]4(C)[C@H]3[C@@H](O)C[C@@]21C, the “activity change, negative = inhibition” value is reported as -27.8% [at 53 µM] (inactive).
In the case of CCCCCCCCCCCCCCCCBr, the activity change, negative = inhibition is reported as -8.89% [at 23.6 µM] (inactive).
O=C(OCCOCCO)c1ccccc1Nc1cccc(C(F)(F)F)c1 was tested, and the “activity change, negative = inhibition” value was -20.6% [at 53 µM] (inactive).
O=C(C(=O)c1ccccc1)c1ccccc1 was tested, and the Potency was 31.6 µM (active).
For Cc1occc1C(=O)Nc1ccc(C(=O)N2CCC(F)(F)/C(=C\C(=O)N3CCC(N4CCCCC4)CC3)c3ccccc32)cc1, the Potency was 2.79 µM (active).
In the case of CC(=O)[C@H]1CC[C@H]2[C@@H]3C=CC4=CC(=O)CC[C@@]4(C)[C@@H]3CC[C@]12C, the “activity change, negative = inhibition” value is reported as -17.1% [at 53 µM] (inactive).
In the case of O=C(c1ccc(O)cc1)c1ccc(Cl)cc1, the Potency is reported as 64.7 µM (active).
For O=C(Nc1ccccc1)Nc1ccccc1, the Potency was 28.4 µM (active).
For NC(=O)Nc1ccc(Cl)cc1, the “activity change, negative = inhibition” value was -2.44% (inactive).
For OC(CCCN1CCCCC1)(c1ccccc1)c1ccccc1, the Potency was 0.11 µM (active).
In the case of CC1C2CC(CC2C2CCCC(O)C2)C1(C)C (stereo not given), the “activity change, negative = inhibition” value is reported as -19% (inactive).
CCC1(C)CC(=O)NC1=O (stereo not given) was tested, and the “activity change, negative = inhibition” value was -2.52% [at 53 µM] (inactive).
In the case of COC(=O)CC(=O)C(C)(C)C, the “activity change, negative = inhibition” value is reported as -10.4% (inactive).
With COCc1c(C(C)C)nc(C(C)C)c(/C=C/[C@@H](O)C[C@@H](O)CC(=O)O)c1-c1ccc(F)cc1 the Potency was “inactive”.
For COC(=O)c1cc(S(N)(=O)=O)ccc1OC, the “activity change, negative = inhibition” value was 1.6% [at 53 µM] (inactive).
With O=C(O)Cc1ccc(-c2ccccc2)cc1 the “activity change, negative = inhibition” value was -9.03% [at 53 µM] (inactive).
In the case of CCCOc1ccc(S(=O)(=O)N2CCN(CC)CC2)cc1-c1nc2c(CC)n(Cc3ccccn3)nc2c(=O)[nH]1, the “activity change, negative = inhibition” value is reported as -26.7% (inactive).
